From PubChem BioAssay AID817 (Emory University Molecular Libraries Screening Center, 2007)
The whole screen tested about 140,000 compounds, of which about 300 (0.21%) were called active.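 The calls were made as follows: active = z-score above 3 at both the 24 hr and the 30 hr optical density reads; inactive = the rest, inconclusive results apart.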 Only a selection was taken, and actives are over-represented in it overall.

Assay: restorers of sdo1-deficient yeast growth – S. cerevisiae, bone marrow failure model, primary screen (AID 817);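 also: z-score against mean and SD of all compound wells on the same plate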
Details: S. cerevisiae sdo1-depleted JHY4D growth rescue, at 10 µM, stronger effect = higher value, pdr5 snq2 efflux-pump mutant strain
[1] = OD600, measured here: growth rescue at 24 h

Row | SMILES | z-score (OD600 30 h) | z-score [1]
1 | Cc1cccc(C(=O)OCC(=O)Nc2sc3c(c2C#N)CCC3)c1 | 1.54 (inactive) | 1.79
2 | C#CCOCCOCCOCCNc1nc(N2CCN(C(=O)[C@H](C(C)C)n3cc(CCO)nn3)CC2)nc(N2CCN(C(=O)[C@H]([C@@H](C)CC)n3cc(CCCN=C(N)N)nn3)CC2)n1 | 1.22 (inactive) | 1.32
3 | CCC(=O)Nc1nc(OC)cc(OC)n1 | 0.5 (inactive) | -0.32
4 | O=S(=O)(NCC1CCCO1)c1cnc(Cl)c(Cl)c1 (stereo unspecified) | 1.1 (inactive) | 0.93
5 | Cc1ccc2[nH]c(C(=O)O)c(NC(=O)c3ccccc3[N+](=O)[O-])c2c1 | 1.28 (inactive) | 1.83
6 | CCn1c(/C=N/NC(=O)c2ccc(OC)cc2)nc2ccccc21 | -1.61 (inactive) | -0.95
7 | CC(C)CCNC(=O)c1cccnc1Sc1ccccc1 | 0.7 (inactive) | 0.32
8 | COC(=O)c1sccc1NC(=O)COc1ccc(Cl)cc1 | -0.81 (inactive) | 0.03
9 | NC(=S)N/N=C/c1coc2cc(Cl)ccc2c1=O | -1.25 (inactive) | -1.16
10 | C=CCNC(=O)c1ccccc1NC(=O)c1ccc(Cl)c(S(=O)(=O)Nc2cccc(C)c2C)c1 | -0.47 (inactive) | 0.23
11 | COc1ccc(OCC(O)CNC(=O)Nc2ccc(Cl)cc2)cc1 (stereo unspecified) | 0.9 (inactive) | 0.68
12 | COc1cccc(NC(=O)C(Sc2nc3ccccc3c(=O)n2CC(C)C)c2ccccc2)c1 (stereo unspecified) | -1.02 (inactive) | -0.31
13 | CC(NC(=S)Nc1ccccc1)C1COc2ccccc2O1 (stereo unspecified) | -0.7 (inactive) | 0.37
14 | O=C(COC(=O)c1ccc(Oc2ccccc2)cc1)Nc1nnc(-c2ccccc2)o1 | 0.36 (inactive) | -0.67
15 | O=C(Nn1c(-c2ccc(Cl)cc2)nc2ccccc2c1=O)c1cccnc1Cl | 0.6 (inactive) | 0.56
16 | O=C(COC(=O)c1cc(=O)[nH]c2ccccc12)Nc1nc(-c2cccc(Br)c2)cs1 | -0.47 (inactive) | -0.07
17 | CC(C)(C)CC(C)(C)NCC(O)COCCOc1ccc(Br)cc1 (stereo unspecified) | -1.47 (inactive) | -1.24
18 | CN1CCN(C(=O)/C(=C\c2cccs2)NC(=O)c2cccs2)CC1 | 0.48 (inactive) | 0.2
19 | CC(=O)c1cc(-c2ccccc2)n(CCC(=O)NC2CCCCCC2)c1C | -1.63 (inactive) | -1.27
20 | COc1ccc(C2=NN(C(=O)c3cccnc3)C(c3ccccc3)C2)cc1 (stereo unspecified) | -0.64 (inactive) | -0.53
21 | Cc1ccc(S(=O)(=O)/N=C(/Nc2ccccn2)c2ccc(Cl)cc2)cc1 | -1.04 (inactive) | -0.87
22 | COc1cc(OC)nc(NC(=O)CCl)n1 | -0.13 (inactive) | -1.15
23 | O=C(O)c1ccc(N=NN2CCOCC2)cc1 | -0.02 (inactive) | -0.59
